Measurements: PubChem BioAssay (EPA / NIEHS)
The source made the active and inactive calls. Rule for the calls: active = hit-call score of the fitted dose curve at least 0.9, where 1 is the maximum; inactive = score below 0.9.

Read-out: Pro-epidermal growth factor (Homo sapiens) (UniProt P01133)
Assay: LTEA_HepaRG_EGF: Life Technologies and Expression Analysis (LTEA) Assay for Epidermal growth factor (EGF) using HepaRG (AID 2283489)
Conditions: mRNA level, 48 h; actives raise or lower the signal
Protocol: LTEA_HepaRG is a cell based, multiplexed-readout assay that uses HepaRG, a human liver cell line, with measurements taken at 48 hours after chemical dosing on a 96-well plate.LTEA_HepaRG_EGF is one of 102 assay component(s) measured in the LTEA HepaRG cell culture assay. It is a marker of Cell proliferation, survival, death.Data from the assay component LTEA_HepaRG_EGF was analyzed into 1 endpoint. This assay endpoint, LTEA_HepaRG_EGF, was analyzed with bidirectional fitting relative to DMSO as the negative control and baseline of activity. Using a type of inducible reporter, measures of mRNA induction for gain or loss-of-signal activity can be used to understand regulation of transcription factor activity. To generalize the intended target to other relatable targets, this assay endpoint is annotated to the growth factor intended target family, where the subfamily is EGF-like domain.
A total of 1060 chemcials from the ToxCast library were tested in eight-point concentration-response experiments. Cell culture and cytotoxicity assays were conducted at Thermo Fisher Scientific's Custom Services facility (Madison, WI). A single lot of human HepaRG cells (Thermo Fisher Scientific, Frederick, MD) was used for the cell culture experiments. 96-well format collagen type I coated plates of human HepaRG cells were prepared using established methods. Briefly, cryopreserved HepaRG cells were thawed, plated at a density of approximately 100,000 cells/well in HepaRG Thaw, Plate, and General Purpose media (HPRG770, Thermo Fisher Scientific), and incubated for 48 hours. 0.5% DMSO was selected as vehicle control to balance the requisite need of DMSO in HepaRG cultures to maintain differentiation (for example, baseline metabolism, proportions of hepatocytes vs. cholangiocytes), while enabling further hepatic receptor pathway activation (for example, PXR and CAR) in response to chemical exposure. 48 hours after plating, the culture medium was replaced with HepaRG Serum-Free Incudtion Media. Cells were exposed to each test chemical in duplicate and maintained in CO2 incubators for another 48 hours. Chemical plates were thawed to room temperature and 200x concentrations of treatment groups were prepared. 8-point conentration-reponse curves were made with the highest exposure at 100 uM, followed by half-log dilutions, all in 0.5% DMSO. Each test plate contained variouse controls, induction positive controls (1mM phenobarbital), cytotoxicity positive controls ([…] aflatoxin B1), vehicle controls (0.5% DMSO), and total lysis controls (0.5% DMSO). Cell morphology images were taken using an Essen IncuCyte FLR automated microscope, with six 96-well plates imaged in about 24 minutes. Images were captured and exported and JPEG files. Spent culture media was transfered to black-well plates for the LDH assay, and remaining media was sorted at -80 C for later use. Cells were treated with RLT buffer and frozen until shipped for gene expression analysis. Total RNA was isolated from the cell suspension in 75 uL of Buffer RLT (Qiagen, Germantown, MD 20874) by Quintiles/Expression Analysis (Durham, NC) using a custom isolation procedure. Total RNA from each plate well was transferred to a preamplification plate. Fluidigm's 96.96 Dynamic ArrayTM (Fluidigm, Amsterdam, the Netherlands) technology was used for gene expression analyses by quantitative reverse transcription polymerase chain reaction (qRT-PCR, performed by Quintiles/Expression Analysis, Durham, NC)89. Standard TaqManTM Assays (Applied Biosystems/ThermoFisher Scientific, Foster City, CA) were used to assess the expression of 93 genes selected based on their selectivity and sensitivity to important hepatic receptors known to be modulated by environmental chemicals; importance in human hepatocyte functionality; and hepatotoxicity. […]

| SMILES | outcome | AC50 |
| --- | --- | --- |
| CCCCC(CC)C(=O)O (stereo unspecified) | inactive |  |
| CCCCCCCCCCCCCCC | inactive |  |
| CC(=O)Nc1ccc(O)cc1 | inactive |  |
| CN(C)CCOC(c1ccccc1)c1ccccc1 | inactive |  |
| CCC(C)c1ccccc1O (stereo unspecified) | inactive |  |
| CCCCc1oc2ccccc2c1C(=O)c1cc(I)c(OCCN(CC)CC)c(I)c1 | inactive |  |
| OCC(CO)(CBr)CBr | inactive |  |
| O=C(c1ccccc1)c1ccccc1 | inactive |  |
| CCCCCCCCCCCCOS(=O)(=O)O | inactive |  |
| O=C(CCCN1CCC(O)(c2ccc(Cl)cc2)CC1)c1ccc(F)cc1 | inactive |  |
| O=C1NS(=O)(=O)c2ccccc21 | inactive |  |
| CN(Cc1cnc2nc(N)nc(N)c2n1)c1ccc(C(=O)N[C@@H](CCC(=O)O)C(=O)O)cc1 | inactive |  |
| CCCCC=O | inactive |  |
| N=C(N)c1ccc(OCCCCCOc2ccc(C(=N)N)cc2)cc1 |  | 22.2 µM (active) |
| Cc1[nH]nc2c1N=C(c1ccccc1Cl)c1cc([N+](=O)[O-])ccc1N2 | inactive |  |
| CS(=O)(=O)c1ccc([C@@H](CC2CCCC2)C(=O)Nc2cnccn2)cc1Cl | inactive |  |
